TGFb inhibitor – qHTS for Inhibitors of TGF-b | Potency, µM (titrated, usually from 46.1 µM), without a hit: at the highest dose activity, negative = inhibition, hits mostly inhibitors | HepG2 CAGA-GFP TGF-b/SMAD3 reporter, GFP fluorescence, 18 h; TGF-beta stimulated, 500 pg/mL final | 410,000 tested, 1.2% active; also: % is scaled to controls: 0 for no effect and ±100 for the full control effect; nearly all actives have a fitted effect of over 65% in size
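Using HEPG2 CAGA-GFP reporter cells at 1000 cells/well, we pinned test compounds, stimulated with recombinant TGF-beta (500 pg/mL final) and measured total well GFP after 18 h.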
DT40 TDP1 no CPT – qHTS for Inhibitors of human tyrosyl-DNA phosphodiesterase 1 (TDP1): qHTS in cells in absence of CPT. AID 686978, 2013. 420,000 tested, 15% active. DT40 Tdp1-/- hTDP1 cells, no CPT, ATP luminescence, 48 h. Potency, µM (series often up to 46.2 µM), for the others: top-dose activity change, negative = growth inhibition, hits mostly inhibitors; also: % is scaled to controls: 0 for no effect and ±100 for the full control effect; nearly all actives have a fitted effect of over 55% in size
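Chicken DT40 Tdp1-/- cells stably complemented with human TDP1 were seeded at 400 cells/well with DMSO in place of 20 nM camptothecin. After compound pinning, cells grew at least 48 hr at 37 °C; viability read by CellTiter-Glo luminescence.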
TDP1 cell CPT – qHTS for Inhibitors of human tyrosyl-DNA phosphodiesterase 1 (TDP1): qHTS in cells in presence of CPT | chicken DT40 Tdp1-/-;hTDP1 cells + 20 nM CPT, ATP luminescence, 48 h | Potency, µM (titrated, usually from 46.2 µM), inactives show top-dose activity change, negative = growth inhibition, hits mostly inhibitors | 420,000 tested, 12% active | AID 686979, 2013; also: % is scaled to controls: 0 for no effect and ±100 for the full control effect; nearly all actives have a fitted effect of over 55% in size
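Chicken DT40 Tdp1-/- cells complemented with human TDP1, 400 cells/well, exposed to compounds plus 20 nM camptothecin for at least 48 h at 37 C; viability read as ATP content by CellTiter-Glo luminescence.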
ATXN viability – Viability Counterscreen for Primary qHTS for Inhibitors of ATXN expression; AID 651635, 2014; 400,000 tested, 0.49% active; Potency, µM (highest dose often 56.7 µM), most hits filed as cytotoxic; S2 cells (HEK-293 line with an ATXN2-luciferase reporter) viability, CellTiter-Fluor protease fluorescence, 24 h; also: nearly all actives have a fitted effect of over 40% in size
HepG2 viability – qHTS for Inhibitors of TGF-b: Cytotox Counterscreen; HepG2 CAGA-GFP viability, ATP luminescence, 18 h; Potency, µM (doses to about 46.1 µM), for the others: top-dose activity change, negative = cytotoxicity, hits mostly cytotoxic; 410,000 tested, 0.76% active
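CellTiter-Glo luminescence gave cytotoxicity after 18 hours at 37 degrees C. The cells were HepG2 CAGA-GFP in 1% FBS DMEM, stimulated with 500 pg/mL TGF-beta after compound addition. %Activity was normalised to no-cell wells (complete cell-killing) and DMSO (no toxicity), and curves were fitted and classified.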
ATXN2 expr inh – Primary qHTS for Inhibitors of ATXN expression. Potency, µM (top dose mostly 57 µM), for the others: top-dose activity change, negative = inhibition, usual class: inhibitors. 360,000 tested, 0.72% active. HEK-293 ATXN2-luciferase reporter, luminescence, 24 h. AID 1745845, 2022; also: % is scaled to controls: 0 for no effect and ±100 for the full control effect; nearly all actives have a fitted effect of over 55% in size
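ATXN2-luciferase reporter cells (luciferase flanked by upstream and downstream ATXN2 gene portions) were treated 24 h at 37 °C with compounds at up to 57 uM. SteadyGlo luminescence gave expression; GF-AFC fluorescence gave viability.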
An asterisk follows results filed as active; i = inactive; ? = inconclusive; · = no result shown; [ ] = another dose, or the depositor's remark. Hits are enriched below; roughly 17% of the tested compounds scored in any of these assays. Calls follow the shape of the dose curve; as a rule, active = well fitted curve in the direction sought with a large enough effect; inconclusive = small, poorly fitted or top-dose-only effect, or another doubt; inactive = no such curve, though single readings can be large; an effect the other way counts as inactive or inconclusive. Potency is read from the fitted curve at half-maximal effect.

SMILES	TGFb inhibitor	DT40 TDP1 no CPT	TDP1 cell CPT	ATXN viability	HepG2 viability	ATXN2 expr inh
COc1ccccc1C(=O)Nc1ccc(-c2nc3ccccc3s2)c(C)c1	?	?	?	i	-50%	113%
CC(NC(=O)COC(=O)/C(=C/c1cccs1)c1cccs1)c1ccccc1 (centres undefined)	?	18µM*	?	?	-26%	·
COc1cc(NC(=O)Cn2cc(C(=O)c3ccc(F)cc3)c(=O)c3ccc(C)nc32)cc(OC)c1	20%	-25%	?	?	-28%	-24%
O=C(C[n+]1cccc2ccccc21)c1ccc(Br)cc1	-9%	?	?	i	-19%	·
COCCNC(=O)CN1CCC(n2c(C)nc3cc(C(F)(F)F)ccc32)CC1	-4%	-27%	?	i	-17%	-7%
C1CCC(c2nn3c(-c4n[nH]c5c4CCC5)nnc3s2)CC1	40%	?	?	i	-61%	20%
CN1CCN(c2ccc(S(=O)(=O)N3CCCCC3)cc2NC(=O)/C=C/c2ccc(OC(F)F)cc2)CC1	?	-86%	?	i	-100%	-34%
CN(C(=O)CSc1nc2ccccc2o1)C1CCCCC1	-8%	29µM*	?	i	3%	0%
COc1ccc(-n2nc3c(N4CCCC(C(=O)NCCc5ccc(C)cc5)C4)nnc(C)c3c2C)cc1 (centres undefined)	?	3.7µM*	3.3µM*	?	-39%	?
Cc1cc2c(cc1S(=O)(=O)Nc1cccc(C)c1C)n(C)c(=O)c(=O)n2C	6%	-9%	?	i	-6%	-8%
O=[N+]([O-])c1ccc(/C=N/Nc2nc(N3CCCCCC3)nc(N3CCCCCC3)n2)o1	-38%	?	26µM*	?	-2%	0%
CN(C)c1ccc(CNC(=O)Cc2ccc(NC(=O)N3CCCCc4ccccc43)cc2)cc1	-23%	21µM*	?	i	-27%	7%
CNC(=O)/C(C#N)=C/c1c(N(Cc2ccccc2)Cc2ccccc2)nc2ccccn2c1=O	?	16µM*	16µM*	i	6%	-9%
COc1ccc(-c2cn3nc(N4CCC(C(=O)Nc5ccc(Cl)cc5C)CC4)sc3n2)cc1	-3%	?	?	·	1%	·
N#Cc1nc(COc2ccccc2Cl)oc1NCCc1ccccc1	?	16µM*	?	·	-25%	·
COc1ccc(CCN(Cc2cc3cc(C)cc(C)c3nc2Cl)C(=O)C2CC2)cc1	?	16µM*	?	i	-31%	-18%
CCC(C)(C)NC(=O)C(c1ccc(OC)cc1)N(C(=O)CCC(=O)Nc1cc(C)on1)c1ccc2c(c1)OCO2 (centres undefined)	-23%	?	?	i	-29%	1%
CCOC(=O)CSc1nc2sc3c(c2c(=O)n1-c1ccc(OCC)cc1)CCN(C)C3	-25%	23µM*	?	i	0%	·
CC1=NN(c2ccccc2)C(=O)C1=Cc1ccccc1	-5%	-6%	-17%	i	0%	·
CCc1ccc(NC(=O)CSc2nc3c(c(=O)[nH]2)CN(Cc2ccc4c(c2)OCO4)CC3)cc1	?	?	-1%	i	-25%	1%
C[C@@H]1CN([C@@H](C)CO)C(=O)c2cc(C#Cc3ccccc3)cnc2O[C@@H]1CN(C)Cc1ccccn1	-15%	?	?	?	-19%	-16%
CCC(SC1=N/C(=C/c2ccccc2OC)C(=O)N1c1ccccc1)C(=O)Nc1cc(C)on1 (centres undefined)	-10%	8.2µM*	12µM*	i	15%	4%
CS(=O)(=O)Nc1cccc(C2=NN(C(=O)c3ccc(F)cc3)C(c3cccs3)C2)c1 (centres undefined)	?	?	?	?	-9%	·
Cc1[nH]c2ccccc2c1SCC(=O)N1CCN(c2ccccc2)CC1	5%	26µM*	?	i	1%	-3%
Cc1cccc(C(=O)Nc2ccc(C(=O)N/N=C/c3ccc4c(c3)OCO4)cc2)c1	-13%	?	-26%	i	-36%	-1%
SMILES	TGFb inhibitor	DT40 TDP1 no CPT	TDP1 cell CPT	ATXN viability	HepG2 viability	ATXN2 expr inh
CC(=O)Nc1cc(-c2ccccc2)nn1Cc1ccc(Cl)cc1	0%	1%	-18%	i	-21%	6%
COC(=O)/C(C#N)=C/c1c(N2CCN(c3ccccc3)CC2)nc2ccccn2c1=O	34%	-25%	17%	i	5%	18%
Cc1ccc(NC(=O)/C=C/C(=O)O)c(NC(=O)c2ccccc2)c1	3%	1%	3%	i	-6%	·
O=C(Nc1ccccc1)C1=C(O)CC(c2ccc(Cl)cc2)N2CCN=C12 (centres undefined)	-15%	18µM*	?	i	-18%	2%
CSc1nc2sc3c(c2c(=O)n1-c1ccccc1C)CCCC3	?	16µM*	23µM*	i	-6%	-11%
O=C(NCC1CCCO1)c1cccc(S(=O)(=O)Nc2ccc(F)cc2)c1 (centres undefined)	-1%	-29%	-19%	i	-3%	2%
Cc1ccc(Cl)cc1N1CCN(C(=O)c2cc(S(=O)(=O)N3CCCC3)cn2C)CC1	?	23µM*	16µM*	·	-15%	·
Cc1ccc(Nc2nnc(-c3ccc(C)c(S(=O)(=O)N4CCOCC4)c3)c3ccccc23)c(C)c1	16%	16µM*	?	·	2%	·
CC1CC(C)(C)CC2(C1)NC(=O)N(CC(=O)N1CCN(Cc3ccc(C#N)cc3)CC1)C2=O (centres undefined)	0%	5.2µM*	8.2µM*	i	1%	-11%
CN(C1CCCCC1)S(=O)(=O)c1ccc(NC(=O)CCC(=O)O)cc1	15%	0%	4%	?	17%	-1%
NS(=O)(=O)c1ccc(CCNCc2cc(Cl)ccc2OCc2ccccc2)cc1	11µM*	?	?	i	-69%	-35%
COc1ccc(-c2cc(C(=O)NCc3ccco3)c3ccccc3n2)cc1OC	17%	18µM*	?	i	0.5µM*	-12%
COc1ccc(C2=NOC(CNC(N)=S)C2)cc1 (centres undefined)	9%	-22%	3%	i	-3%	·
CCn1c2c(c(=O)n3ncc(C(=O)Nc4ccc(F)c(Cl)c4)c13)CN(Cc1ccc(OC)cc1)CC2	?	?	?	?	-7%	-3%

From PubChem
